Screening data (PubChem BioAssay)
Compounds with a hit are over-represented: about 9.2% of the library has one in this group of screens.
Rab9 promoter act: activators of Rab9 promoter | Potency, µM (highest dose often 9.22 µM), for the others: at the top dose activation, negative = inhibition, most hits filed as activators | AID 485297 | actives 2.8% (n = 320,000) | Huh7 Rab9 promoter-luciferase reporter, luminescence, 24 h; also: % of control where 0% means no effect; nearly all actives have a fitted effect of over 60% in size
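Luminescence from Amplite-detected luciferase (10 minutes, ambient) reports Rab9 promoter activation. Before that, stable Rab9-luciferase Huh7 cells (1500/well, reduced-serum OP-MEM I plus 10% FBS) were exposed to compound for 24 hours at 37C.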
ELG1 genotox: induces genotoxicity in HEK293T cells with luciferase-tagged ELG1; HEK293T ELG1-luciferase reporter, luminescence, 16 h; Potency, µM (series often up to 46 µM), for the others: at the top dose activity change, positive = activation, usual class: activators; actives 1.3% (n = 330,000); AID 504466; also: % of control where 0% means no effect; nearly all actives have a fitted effect of over 60% in size
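ELG1-luciferase HEK293T cells, 2,000/well; compound pinned in; 16 hr, 37 °C, 5% CO2; ONE-Glo, 30 min RT; luminescence on CCD imager.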
SMN2 splice enh: SMN2 splice variant enhancement | HEK293 SMN2-luciferase splicing reporter, luminescence, 30-36 h | AID 1458 | Potency, µM (top dose mostly 46.1 µM), without a hit: top-dose activity change, positive = activation, hits mostly activators | actives 2.8% (n = 210,000); also: % of control where 0% means no effect; nearly all actives have a fitted effect of over 55% in size
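HEK293 cells carry an SMN2 […]–luciferase reporter in which exon 7 inclusion puts luciferase in frame. Cells were plated 10-12 h before compound addition, then incubated 30-36 h at 37C. ONE-Glo luminescence was read; sodium butyrate at 4.5 mM final served as control.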
ELG1 DNA repair: blocks ELG1-dependent DNA repair in HEK293T cells; Potency, µM (series often up to 46.1 µM), for the others: at the top dose activity change, negative = inhibition, actives largely listed as inhibitors; HEK293T ELG1-luciferase reporter, luminescence, 16 h; DNA damage induced by 5-fluorouridine; actives 2.3% (n = 330,000); AID 504467; also: % is scaled to controls: 0 for no effect and ±100 for the full control effect; nearly all actives have a fitted effect of over 55% in size
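Step one: seed 2,000 cells per well. Step two: pin-transfer compound or DMSO alongside 5-fluorouridine. Step three: incubate 16 hr, 37 °C, 5% CO2. Step four: add ONE-Glo, wait 30 min, read luminescence.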
NPC1 prom act: NPC1 promoter activation. Huh7 NPC1 promoter luciferase reporter, 24 h. Potency, µM (series often up to 9.22 µM), inactives show at the top dose activation, usual class: activators. actives 2.4% (n = 320,000); also: % of control where 0% means no effect; nearly all actives have a fitted effect of over 60% in size
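NPC1 promoter–luciferase Huh7 cells; 24 h compound; luminescence.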
FLuc modulator: firefly luciferase modulation, counter-screen for miR-21 project; purified FLuc, Km substrates, luminescence inhibition; actives 6.9% (n = 360,000); P08659; Potency, µM (titrated, usually from 57.5 µM), for the others: top-dose activity change, negative = inhibition, most hits filed as inhibitors;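 also: plate controls were vehicle for no effect and reference inhibitor for full effect; nearly all actives have a fitted effect of over 55% in size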
Target sequence (P08659 whole entry, looked up): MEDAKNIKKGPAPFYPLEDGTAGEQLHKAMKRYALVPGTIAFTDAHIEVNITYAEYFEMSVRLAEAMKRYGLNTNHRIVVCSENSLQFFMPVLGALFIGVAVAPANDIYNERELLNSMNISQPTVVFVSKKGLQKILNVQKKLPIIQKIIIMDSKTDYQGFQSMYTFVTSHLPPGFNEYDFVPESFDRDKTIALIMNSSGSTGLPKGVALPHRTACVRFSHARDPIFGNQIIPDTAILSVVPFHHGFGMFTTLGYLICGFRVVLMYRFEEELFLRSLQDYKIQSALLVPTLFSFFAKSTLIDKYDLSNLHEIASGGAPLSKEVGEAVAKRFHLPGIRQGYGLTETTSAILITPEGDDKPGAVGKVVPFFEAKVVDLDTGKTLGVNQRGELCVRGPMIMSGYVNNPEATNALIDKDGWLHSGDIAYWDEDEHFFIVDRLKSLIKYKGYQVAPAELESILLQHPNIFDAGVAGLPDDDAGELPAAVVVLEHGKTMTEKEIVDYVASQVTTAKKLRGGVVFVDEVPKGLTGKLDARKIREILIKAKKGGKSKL
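Purified P. pyralis luciferase, 10 nM final, with Km-level 10 uM D-luciferin and 10 uM ATP in 50 mM Tris acetate pH 7.5, 10 mM Mg acetate, 0.01% Tween-20, 0.05% BSA; 6-point qHTS titration about 60 µM downward; luminescence read.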
The depositor's hits bear a star; ? = inconclusive; . = no result shown. Calls follow the shape of the dose curve; as a rule, active = well fitted curve in the direction sought with a large enough effect; inconclusive = small, poorly fitted or top-dose-only effect, or another doubt; inactive = no such curve, though single readings can be large; an effect the other way counts as inactive or inconclusive. Potency is read from the fitted curve at half-maximal effect.

SMILES | Rab9 promoter act | ELG1 genotox | SMN2 splice enh | ELG1 DNA repair | NPC1 prom act | FLuc modulator
Cc1ccc(/C=N/Nc2ccc3ccccc3n2)o1 | 0.13µM* | ? | 1.1µM* | ? | 0.71µM* | 0.48µM*
CCOC(=O)c1c(C)[nH]c(C(=O)OCc2ccccc2F)c1C | 1.6µM* | 1.6µM* | . | ? | 1.6µM* | 2.7µM*
COC(=O)c1cccc(NC(=S)NCc2ccc(F)cc2)c1 | -6% | -4% | 7.1µM* | -9% | 10% | 4%
O=C(Cc1cccc(NC(=O)C2CCN(C(=O)CCc3ccccc3)CC2)c1)Nc1cccc(C(=O)N2CCCC2)c1 | -10% | 0% | . | ? | 0% | -4%
O=C(CCCn1c(=O)c2sccc2n(Cc2ccc(F)cc2Cl)c1=O)NCc1ccc2c(c1)OCO2 | . | . | -1% | . | . | -12%
O=C(COc1ccc(Br)cc1Br)NNC(=O)c1cccs1 | ? | 24% | . | ? | 25% | 1.9µM*
CCc1nc2sc3c(O)cc(=O)[nH]c3c2cc1C | -1% | -1% | . | 17% | 0% | 15µM*
CCc1ccc(Nc2nnc(SC3CCOC3=O)s2)cc1 (stereo not given) | -5% | 4% | 3% | ? | -1% | 21µM*
CCC(=O)N1c2ccccc2C(N(C(C)=O)c2ccccc2)CC1C (stereo not given) | -3% | ? | 5.6µM* | ? | -12% | 6%
O=C(/C=C/c1cn(-c2ccccc2)nc1-c1cccc(Cl)c1)N1CCN(c2ccccn2)CC1 | -6% | -20% | -50% | 21µM* | -11% | ?
O=C(/C=C/c1ccccc1[N+](=O)[O-])Nc1cccnc1 | 2.8µM* | 11% | 14µM* | ? | ? | 15µM*
CC(=O)c1ccc(NC(=O)c2noc(C(C)C)c2[N+](=O)[O-])cc1 | 18% | 13% | -8% | 35% | 14% | -14%
COc1cccc(NC(=S)N(CCc2c(C)[nH]c3ccc(C)cc23)Cc2cccs2)c1 | -3% | -5% | -19% | ? | 0% | 1%
Cc1csc(NC(=O)c2cc3c(s2)-c2ccccc2OC3)n1 | ? | 17% | ? | ? | 3.5µM* | ?
Cc1ccc(S/C=C\C(=O)c2ccccc2)cc1 | 11% | 18µM* | -3% | ? | 10% | 0.13µM*
CC(OC(=O)CCC1CCCCC1)C(=O)Nc1ccc(S(N)(=O)=O)cc1 (stereo not given) | -3% | -2% | . | 7% | -1% | -3%
CC(=O)c1cccc(NC(=O)Nc2ccc(C(=O)N3CCOCC3)cc2)c1 | 1% | -10% | -13% | 10µM* | 7% | ?
COc1ccc(-c2ccc(SCC(=O)NC3CCCC3)nn2)cc1OC | 3% | 18% | . | ? | 11% | 15µM*
O=C(O)c1ccc(N=Cc2c(O)ccc3ccccc23)cc1 | 3% | 1% | . | 1% | 2% | 30µM*
CSc1ccc(NC(=O)Nc2ccc(C(=O)NCC(=O)O)cc2)cc1 | 16% | 6% | . | 26% | -7% | ?
Cn1nnnc1SCCCNCc1ccccc1OCc1ccccc1F | . | . | . | . | . | -2%
CCc1cc2c(cc3c(=O)n(CC(=O)NCc4cc(Br)ccc4OC)ncn32)s1 | . | . | ? | . | . | 0%
CC(=O)c1sc(NC(=O)c2ccc(C)c(C)c2)nc1C | 1.8µM* | 5% | 8.9µM* | ? | 1.6µM* | 2.4µM*
CC1CCN(c2nc3c(c(=O)n(C)c(=O)n3C)n2CCSc2nc3ccccc3s2)CC1 | 3% | -23% | -21% | 23µM* | 0% | 2%
COc1cc(Cl)c(C)cc1NC(=O)c1cc(S(=O)(=O)N2CCCC2)ccc1F | . | . | . | . | . | -5%
SMILES | Rab9 promoter act | ELG1 genotox | SMN2 splice enh | ELG1 DNA repair | NPC1 prom act | FLuc modulator
O=C(O)c1ccc(Cl)cc1NC(=O)C1CCCO1 (stereo not given) | . | . | -7% | . | . | 2%
COc1ccc(NC(=O)CN(C)C(=O)Cn2c(=O)oc3ccccc32)cc1 | -1% | 2% | . | 7% | 1% | 2%
Cc1ccc(NC(=O)c2c(C)oc3ncn(CC(C)C)c(=O)c23)nc1 | . | . | . | . | . | -8%
CCCCc1nn2c(=O)cc(COC(=O)c3cccc(Cl)c3)nc2s1 | . | . | . | . | . | -7%
O=c1c2c3c(sc2ncn1/N=C/c1ccccc1)CCCC3 | 22% | ? | 20µM* | ? | 25% | 11µM*
COc1ccc(-c2nc3c4cnn(-c5ccccc5F)c4ncn3n2)cc1 | . | . | 16% | . | . | ?
O=C(COC(=O)COc1ccccc1)NC1CCS(=O)(=O)C1 (stereo not given) | . | 1% | . | 1% | . | .
O=C(COC(=O)c1c[nH]c2ccccc12)Nc1ccc(F)cc1 | -5% | 2% | . | 7% | 7% | .
CCOC(=O)c1sc(=NC(=O)c2cccc(C)c2)n(C)c1C | 2µM* | ? | 10µM* | ? | ? | ?
Cc1ccc2nc(N3CCN(C(=O)c4ccc(F)cc4)CC3)c(C#N)cc2c1 | -6% | -8% | . | ? | -5% | -5%
C=CCSc1n[nH]c(-c2ccc(OC)cc2)n1 | 2µM* | 3.3µM* | 14µM* | ? | 2.8µM* | 15µM*
CC(C)(C)c1ccc(C(=O)Nc2ccc([N+](=O)[O-])cn2)cc1 | 1µM* | ? | 2.8µM* | ? | 0.71µM* | 1.9µM*
COc1cc(/C=N/NS(=O)(=O)c2ccc(C)cc2)ccc1OCc1ccc(C(=O)O)cc1 | 4.5µM* | ? | . | ? | 0.79µM* | 0.024µM*
Clc1ccc(-c2cn3cc(Cl)ccc3n2)cc1 | 0.79µM* | 1.3µM* | . | ? | 3.5µM* | 0.27µM*
CCOC(=O)c1c(C)[nH]c(C(=O)Nc2ccc3c(c2)OCO3)c1C | 4µM* | ? | . | ? | 3.5µM* | 4.8µM*
COc1ccc(C(=O)NC(=S)Nc2nc(C)cc(C)n2)cc1Br | ? | -1% | . | 18% | ? | 15µM*
COC(=O)c1ccc(NC(=S)NNC(=O)c2ccccc2)cc1 | 1% | -3% | . | 10% | 5% | 24µM*
CCc1ccc(NC(=O)C(=S)NC2CCCCC2)cc1 | 0.63µM* | 8.2µM* | . | ? | 0.79µM* | 3µM*
CCC(=O)Nc1cccc(-c2nnc(-c3cccc(NC(=O)CC)c3)o2)c1 | -3% | -6% | -19% | ? | 1% | ?
O=C(CSc1nnc(NC(=O)c2cccc(F)c2)s1)NCC1CCCO1 (stereo not given) | 23% | 21% | . | ? | 15% | 6µM*
O=C(Nc1ccc(N2CCN(C(=O)c3ccco3)CC2)cc1)c1cc(Br)ccc1Cl | -18% | -11% | . | 12µM* | -19% | .
O=C(COc1ccccc1Cl)N1CCN(C(=O)c2ccco2)CC1 | 10% | 5% | . | 7% | 2% | -1%
COc1ccc(C(=O)Nc2ccc3ccccc3n2)c(OC)c1OC | ? | 0.33µM* | . | ? | ? | 0.21µM*
CCCc1cc(=O)n2[nH]c(NCc3c(Cl)cccc3Cl)nc2n1 | 5% | 0% | 18% | -14% | 0% | -3%
CC(C)c1ccc(OC(=O)c2ccc3c(=O)n4c(nc3c2)CCC4)cc1 | 3% | ? | . | 18% | 0% | 12µM*
